A selection: hits, their analogues and other compounds. The true share with any hit is near 9.9%.
HPGD inh = blocks human HPGD enzyme activity; P15428; purified HPGD, NADH fluorescence kinetic, PGE2 substrate; Potency, µM, for inactives: top-dose activity change, negative = inhibition, hits mostly inhibitors; 4.3% of 150,000 active
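20 nM HPGD preincubated 15 min at room temperature with compound in 50 mM Tris-HCl pH 8, 0.01% Tween 20. Started with 1 mM NAD+ and 30 uM prostaglandin E2; NADH fluorescence (360/450 nm) read 5 times over 30-s intervals, last minus first.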
Tau ThT inhib = tau fibrillization inhibition (ThT binding); P10636; recombinant tau K18 P301L, heparin-induced fibrillization, ThT fluorescence; Potency, µM (titrated, usually from 57.4 µM), for inactives: at the highest dose activity, negative = inhibition, hits mostly inhibitors; 2.1% of 270,000 active; AID 1460; active = well fitted curve in the direction sought with a large enough effect; inconclusive = small, poorly fitted or top-dose-only effect, or another doubt; inactive = no such curve, though single readings can be large; an effect the other way counts as inactive or inconclusive; note: nearly all actives have a fitted effect of over 55% in size
Target sequence (P10636 561-689 P618L limits assumed): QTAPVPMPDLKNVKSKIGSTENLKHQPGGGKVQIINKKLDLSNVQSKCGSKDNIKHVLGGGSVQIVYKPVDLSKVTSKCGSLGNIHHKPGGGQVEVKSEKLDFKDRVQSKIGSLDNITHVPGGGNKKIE
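Heparin-induced (20 uM) aggregation of recombinant human K18 P301L tau, 15 uM unlabeled with 0.24 uM labeled, pH 7 acetate buffer, 6 hr at 37 C with compound. Fibrils quantified by 30 uM ThT fluorescence after 1 hr ambient incubation.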
Tau FP inhib = inhibitors of human tau fibril formation | P10636 | K18 P301L tau heparin fibrillization, Alexa594 FP, 6 h | Potency, µM (doses to about 57.7 µM), without a hit: top-dose activity, negative = inhibition, hits mostly inhibitors | 0.39% of 280,000 active | AID 1468; active = well fitted curve in the direction sought with a large enough effect; inconclusive = small, poorly fitted or top-dose-only effect, or another doubt; inactive = no such curve, though single readings can be large; an effect the other way counts as inactive or inconclusive; note: nearly all actives have a fitted effect of over 55% in size
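Read-out: fluorescence polarization of Alexa 594-labeled tau (0.24 uM), 555 nm excitation, 632 nm emission. Mixtures held 15 uM unlabeled K18 P301L, compound and 20 uM heparin, pH 7 acetate buffer, incubated 6 hr at 37 C.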
JMJD2E inh = blocks human JMJD2E demethylase activity | B2RXH2 | 1.6% of 230,000 active | JMJD2E catalytic domain, FDH-coupled NADH fluorescence (FDH is formaldehyde dehydrogenase) | Potency, µM (doses to about 57.1 µM), for the others: top-dose activity change, negative = inhibition, hits mostly inhibitors | AID 2147;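 note: 0% = wells with enzyme and -100% = buffer wells without enzyme; nearly all actives have a fitted effect of over 50% in size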
Target sequence (B2RXH2 1-337 limits assumed): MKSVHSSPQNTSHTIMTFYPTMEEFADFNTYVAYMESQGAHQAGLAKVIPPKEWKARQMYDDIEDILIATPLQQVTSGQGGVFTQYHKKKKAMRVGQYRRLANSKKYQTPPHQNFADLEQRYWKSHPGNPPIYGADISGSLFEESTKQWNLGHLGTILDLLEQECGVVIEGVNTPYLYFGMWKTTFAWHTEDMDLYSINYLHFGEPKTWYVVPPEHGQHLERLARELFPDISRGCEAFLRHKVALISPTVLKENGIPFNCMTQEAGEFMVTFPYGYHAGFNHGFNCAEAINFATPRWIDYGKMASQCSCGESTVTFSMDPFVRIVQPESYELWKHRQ
ALDH1A1 block = ALDH1A1 (human) enzyme inhibition | Purified ALDH1A1, NADH fluorescence, propionaldehyde substrate | Potency, µM (titrated, usually from 75.3 µM), inactives show at the top dose activity, negative = inhibition, usual class: inhibitors | 7.3% of 220,000 active | AID 1030;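 note: plate controls were no enzyme wells and a reference inhibitor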
Tau fluor cs = counter-screen for tau fibril formation inhibitors; tau K18 P301L Alexa594 fluorescence, heparin fibrillization; AID 1463; Potency, µM (doses to about 57.7 µM), for the others: at the highest dose activity change, negative = decrease; 0.93% of 280,000 active; active = well fitted curve in the direction sought with a large enough effect; inconclusive = small, poorly fitted or top-dose-only effect, or another doubt; inactive = no such curve, though single readings can be large; an effect the other way counts as inactive or inconclusive; note: nearly all actives have a fitted effect of over 55% in size
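Human tau K18 P301L (15 uM unlabeled, 0.24 uM Alexa 594-labeled) in 100 mM sodium acetate pH 7 with 20 uM heparin, 6 hr at 37 C. ThT 30 uM added, 1 hr ambient; Alexa 594 FP and total fluorescence read at 555/632 nm.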
Numbers without * were called inactive; [ ] = another dose, or the depositor's remark. Unless noted, calls come from the whole dose curve; as a rule, active = well fitted inhibition curve with a large enough effect (not every such curve was filed as active); inconclusive = small, poorly fitted or top-dose-only effect, or another doubt; inactive = no such curve, though single readings can be large or run the other way. Unless noted, % is set by controls: 0 for no effect and ±100 for the full control effect; potency is the fitted concentration of half-maximal effect.

For COc1ccc(N2CCN(C(=O)c3cnc(N4CCOCC4)c4ccccc34)CC2)cc1 the results were Tau ThT inhib -10%, Tau FP inhib 9% and Tau fluor cs -3%.
Screening CCOC(=O)c1ccc(N2C(=O)CC(N3CCC(Nc4ccc(F)cc4)CC3)C2=O)cc1 (stereo unspecified) returned HPGD inh -15%, Tau ThT inhib inconclusive, Tau FP inhib 8%, JMJD2E inh -8%, ALDH1A1 block 3.2µM* and Tau fluor cs -24%.
For CCOC(=O)c1[nH]c2ccc(Cl)cc2c1NC(=O)/C=C/c1ccc2c(c1)OCO2 the results were HPGD inh -7%, Tau ThT inhib 11%, Tau FP inhib -12%, JMJD2E inh inconclusive, ALDH1A1 block 15% and Tau fluor cs -22%.
`CCOC(=O)c1sc2nc3n(c(=O)c2c1C)CCC3` gave HPGD inh -11%, Tau ThT inhib inconclusive, Tau FP inhib -12%, JMJD2E inh inconclusive, ALDH1A1 block -11% and Tau fluor cs -6%.
`O=C(COC(=O)Cc1ccccc1[N+](=O)[O-])NCc1ccc(F)cc1` gave HPGD inh -11%, Tau ThT inhib -4%, Tau FP inhib -7%, JMJD2E inh -3%, ALDH1A1 block -8% and Tau fluor cs -5%.
For CCn1c(=O)cc(OCC(=O)N2CCN(C(=O)c3ccco3)CC2)c2ccccc21 the results were HPGD inh -12%, Tau ThT inhib 3%, Tau FP inhib inconclusive, JMJD2E inh -8%, ALDH1A1 block 18µM* and Tau fluor cs 17%.
`CCCCOC(=O)Nc1ccc(C(C)C)cc1` gave HPGD inh 13µM*, Tau ThT inhib -18%, Tau FP inhib -7%, JMJD2E inh 10%, ALDH1A1 block 2% and Tau fluor cs -17%.
O=C(NCc1ccco1)c1cccn2c(=O)c3cc4ccccc4cc3nc12 was read as HPGD inh -16%, Tau ThT inhib 2.8µM*, Tau FP inhib 0%, JMJD2E inh -30%, ALDH1A1 block 4% and Tau fluor cs -8%.
Screening Cc1cc(C)c(C(=O)COc2cccnc2[N+](=O)[O-])cc1C returned HPGD inh -19%, Tau ThT inhib 14µM*, Tau FP inhib inconclusive, JMJD2E inh -14%, ALDH1A1 block 1.6µM* and Tau fluor cs inconclusive.
`COc1ccccc1-n1nc(-c2ccccc2)c2cnc3c(F)cc(F)cc3c21` gave Tau ThT inhib -5%, Tau FP inhib -11% and Tau fluor cs -10%.
`Cc1cccc2c1N(CCCOc1ccc(C(C)(C)C)cc1)C(=O)C2=O` gave HPGD inh 8.9µM*, Tau ThT inhib inconclusive, Tau FP inhib 2%, JMJD2E inh -3%, ALDH1A1 block 0.089µM* and Tau fluor cs -23%.
For CCCCn1c(-c2csc(C(C)C)c2)n[nH]c1=S the results were HPGD inh inconclusive, Tau ThT inhib -18%, Tau FP inhib 6%, JMJD2E inh -13%, ALDH1A1 block 7.9µM* and Tau fluor cs -7%.
Screening COc1ccc(OC)c(NC(=O)CSc2nnc(CNC(=O)COc3ccc(Cl)cc3)o2)c1 returned HPGD inh -14%, Tau ThT inhib -7%, Tau FP inhib 3%, JMJD2E inh 1%, ALDH1A1 block 20µM* and Tau fluor cs 0%.
For Cc1ccc(N/N=C(\C#N)C(=O)c2ccsc2)cc1 the results were Tau ThT inhib 14µM*, Tau FP inhib 10%, JMJD2E inh 2%, ALDH1A1 block -3% and Tau fluor cs inconclusive.
For CC(=O)N(/N=C1\Sc2ccccc2C1=O)c1cccc(C)c1 the results were HPGD inh 3.5µM*, Tau ThT inhib 8%, Tau FP inhib -3%, JMJD2E inh 0%, ALDH1A1 block inconclusive and Tau fluor cs 3%.
Screening COc1cccc(Oc2ccc3nnc(C(F)(F)F)n3n2)c1 returned Tau ThT inhib 4%, Tau FP inhib 4%, JMJD2E inh -8%, ALDH1A1 block -3% and Tau fluor cs 12%.
`Cc1ccc(-c2csc(N/N=C/C=C/c3ccccc3)n2)cc1` gave HPGD inh -26%, Tau ThT inhib inconclusive, Tau FP inhib 15%, JMJD2E inh -3%, ALDH1A1 block 22µM* and Tau fluor cs inconclusive.
`S=c1[nH]nc(-c2cccnc2)n1Cc1ccccc1` gave HPGD inh -27%, Tau ThT inhib 2%, Tau FP inhib 1%, JMJD2E inh inconclusive, ALDH1A1 block 14µM* and Tau fluor cs 2%.
Screening CN(C)c1ccc(O)c2c1C[C@H]1C[C@H]3[C@@H](N(C)C)C(=O)C(C(N)=O)=C(O)[C@]3(O)C(=O)C1=C2O returned HPGD inh -3%, JMJD2E inh inconclusive and ALDH1A1 block -6%[20.9 µM].
For FC(F)Oc1ccc(-c2csc(NNC3=NCCCCC3)n2)cc1 the results were Tau ThT inhib 28µM*, Tau FP inhib inconclusive, JMJD2E inh -4%, ALDH1A1 block inconclusive and Tau fluor cs -29%.
COc1ccc(C(NC(C)=O)c2ccc3cccnc3c2O)c(OC)c1 (stereo unspecified) was read as HPGD inh -5%, Tau ThT inhib -7%, Tau FP inhib 10%, JMJD2E inh 22µM*, ALDH1A1 block -6% and Tau fluor cs 2%.
`COC(=O)c1cccc(N2CCCC2=O)c1` gave Tau FP inhib 1%, JMJD2E inh -6% and Tau fluor cs 19%.
Screening COc1cccc(CNC(=O)CCC2CCCN(c3cc(C)nc(N4CCCC4)n3)C2)c1 (stereo unspecified) returned Tau ThT inhib -1%, Tau FP inhib -1%, JMJD2E inh 4%, ALDH1A1 block 10% and Tau fluor cs 3%.
`CCC1CCCCN1C(=O)CSc1nnc(-c2ccc(Cl)cc2)o1` (stereo unspecified) gave HPGD inh -18%, Tau ThT inhib -13%, Tau FP inhib 1%, JMJD2E inh -10%, ALDH1A1 block 5% and Tau fluor cs -10%.
Screening COc1ccc2c(c1)sc(=N)n2C returned Tau ThT inhib inconclusive, Tau FP inhib inconclusive, JMJD2E inh -26%, ALDH1A1 block 20µM* and Tau fluor cs -1%.
CCCCN1C(=O)/C(=C2\SC(N3CCCCC3)=NC2=O)c2ccccc21 was read as HPGD inh 22µM*, Tau ThT inhib inconclusive, Tau FP inhib 6%, JMJD2E inh -6%, ALDH1A1 block 10µM* and Tau fluor cs -23%.
